Measurements taken from PubChem BioAssay (NCI).
This is part of a sample that, as a whole, favours compounds with a hit. Of some 79,000 tested, about 15% had one in any assay. Values without a mark were called inactive. Calls of active or inactive are those of the source. Rule as the data show it: active = growth inhibition above about 70%; inactive = the rest.

Experiment: NCI Yeast Anticancer Drug Screen. Data for the rad14 strain (AID 159);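 also: 0% = growth of vehicle-treated control cultures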
Conditions: S. cerevisiae rad14 strain growth inhibition, active compounds read high
Description: Growth inhibition of yeast strains with defined genetic alterations is measured as a screen for potential anti-cancer activity. Selected strains with alterations in DNA damage repair or cell cycle control were exposed to compounds and growth inhibition was measured relative to vehicle treated controls. The strain used in this assay is rad14

| Structure (SMILES) | growth inhibition (at 1.2 µM) [%] | growth inhibition (at 3.7 µM) [%] | growth inhibition (at 11.0 µM) | growth inhibition (at 33.0 µM) | growth inhibition (at 100.0 µM) |
| --- | --- | --- | --- | --- | --- |
| CN(CCN(C)Cc1ccccc1)Cc1ccccc1 | 5 | 18 | 18% | 43% | 68% |
| Oc1ccc(-c2nc(-c3ccc(F)cc3)c(-c3ccc4ccccc4n3)[nH]2)cc1 | -51 | -49 | -6% | 94% (active) | 91% (active) |
| CN(C)c1ccc(N=Nc2ccncc2)cc1 | 9 | 31 | 51% | 47% | 52% |
| CCC(=O)c1cc(C(=O)C(=S)SC)cc(C(=O)C(=S)SC)c1 | 1 | 22 | 94% (active) | 98% (active) | 95% (active) |
| Cc1ccc(NCCNCCO)c2c(=O)c3cc(O)ccc3sc12 | -18 | -4 | -2% | 0% | 97% (active) |
| O=C1NC(SSC2=NNC3(C(=O)N2)c2ccccc2-c2ccccc23)=NNC12c1ccccc1-c1ccccc12 | -1 | -4 | -1% | 2% | 8% |
| CCOc1ccc(NC(=O)C2=C(C)NC(C)=C(C(=O)Nc3ccc(OCC)cc3)C2c2cccc([N+](=O)[O-])c2)cc1 | -2 | -2 | -1% | 9% | 86% (active) |
| C=C1CC(CCCl)(c2ccccc2)OC1=O (stereo not given) | -2 | 25 | 60% | 95% (active) | 99% (active) |
